Results filed as inconclusive are left out. A call without a number means that no potency is given here. A number with no mark means an inactive call. Activity calls are given as the source filed them. Calls come from the whole dose curve; as a rule, active = well fitted curve in the direction sought with a large enough effect; inconclusive = small, poorly fitted or top-dose-only effect, or another doubt; inactive = no such curve, though single readings can be large; an effect the other way counts as inactive or inconclusive.
Experiments:
[1] = target: Rap guanine nucleotide exchange factor 3 (Homo sapiens) (UniProt O95398); test: Confirmatory qHTS for agonist of cAMP-regulated guanine nucleotide exchange factor 3 (EPAC1) (AID 1645881); note: nearly all actives have a fitted effect of over 75% in size; note: potency is the fitted concentration of half-maximal effect;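 for activation: EPAC1 catalysed release of BODIPY-GDP from Rap1B seen as fluorescence loss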
Sequence of Rap guanine nucleotide exchange factor 3 (Homo sapiens) (O95398 whole entry, looked up): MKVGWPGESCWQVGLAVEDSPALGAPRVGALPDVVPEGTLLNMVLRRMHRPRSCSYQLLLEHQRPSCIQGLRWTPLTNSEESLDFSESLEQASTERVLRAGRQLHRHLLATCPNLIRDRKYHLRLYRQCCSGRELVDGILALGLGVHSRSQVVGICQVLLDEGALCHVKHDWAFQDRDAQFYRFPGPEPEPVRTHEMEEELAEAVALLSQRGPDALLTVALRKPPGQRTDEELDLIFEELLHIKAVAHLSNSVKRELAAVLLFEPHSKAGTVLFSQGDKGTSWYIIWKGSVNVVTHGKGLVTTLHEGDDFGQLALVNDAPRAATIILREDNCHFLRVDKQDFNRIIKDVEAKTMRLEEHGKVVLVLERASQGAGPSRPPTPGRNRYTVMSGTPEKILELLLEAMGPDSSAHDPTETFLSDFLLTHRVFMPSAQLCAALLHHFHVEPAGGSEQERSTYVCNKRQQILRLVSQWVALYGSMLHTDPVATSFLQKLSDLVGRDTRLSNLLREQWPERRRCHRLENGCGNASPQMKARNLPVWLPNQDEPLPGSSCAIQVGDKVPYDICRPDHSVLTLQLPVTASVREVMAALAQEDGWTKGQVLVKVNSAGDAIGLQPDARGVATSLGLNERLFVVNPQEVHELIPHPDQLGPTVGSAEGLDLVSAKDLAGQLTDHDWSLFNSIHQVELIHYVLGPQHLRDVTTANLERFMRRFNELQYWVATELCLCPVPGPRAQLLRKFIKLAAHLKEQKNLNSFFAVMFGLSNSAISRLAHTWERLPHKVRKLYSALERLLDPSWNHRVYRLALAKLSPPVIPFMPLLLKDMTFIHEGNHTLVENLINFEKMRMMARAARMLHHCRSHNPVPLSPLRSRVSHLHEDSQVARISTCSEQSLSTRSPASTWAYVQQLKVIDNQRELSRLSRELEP

[2] = target: Rap guanine nucleotide exchange factor 4 (Homo sapiens) (UniProt Q8WZA2); test: Confirmatory qHTS for agonist of cAMP-regulated guanine nucleotide exchange factor 4 (EPAC2) (AID 1645884);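 note: nucleotide exchange releases bodipy-GDP from Rap1 and this lowers its fluorescence; nearly all actives have a fitted effect of over 65% in size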
Sequence of Rap guanine nucleotide exchange factor 4 (Homo sapiens) (Q8WZA2 whole entry, looked up): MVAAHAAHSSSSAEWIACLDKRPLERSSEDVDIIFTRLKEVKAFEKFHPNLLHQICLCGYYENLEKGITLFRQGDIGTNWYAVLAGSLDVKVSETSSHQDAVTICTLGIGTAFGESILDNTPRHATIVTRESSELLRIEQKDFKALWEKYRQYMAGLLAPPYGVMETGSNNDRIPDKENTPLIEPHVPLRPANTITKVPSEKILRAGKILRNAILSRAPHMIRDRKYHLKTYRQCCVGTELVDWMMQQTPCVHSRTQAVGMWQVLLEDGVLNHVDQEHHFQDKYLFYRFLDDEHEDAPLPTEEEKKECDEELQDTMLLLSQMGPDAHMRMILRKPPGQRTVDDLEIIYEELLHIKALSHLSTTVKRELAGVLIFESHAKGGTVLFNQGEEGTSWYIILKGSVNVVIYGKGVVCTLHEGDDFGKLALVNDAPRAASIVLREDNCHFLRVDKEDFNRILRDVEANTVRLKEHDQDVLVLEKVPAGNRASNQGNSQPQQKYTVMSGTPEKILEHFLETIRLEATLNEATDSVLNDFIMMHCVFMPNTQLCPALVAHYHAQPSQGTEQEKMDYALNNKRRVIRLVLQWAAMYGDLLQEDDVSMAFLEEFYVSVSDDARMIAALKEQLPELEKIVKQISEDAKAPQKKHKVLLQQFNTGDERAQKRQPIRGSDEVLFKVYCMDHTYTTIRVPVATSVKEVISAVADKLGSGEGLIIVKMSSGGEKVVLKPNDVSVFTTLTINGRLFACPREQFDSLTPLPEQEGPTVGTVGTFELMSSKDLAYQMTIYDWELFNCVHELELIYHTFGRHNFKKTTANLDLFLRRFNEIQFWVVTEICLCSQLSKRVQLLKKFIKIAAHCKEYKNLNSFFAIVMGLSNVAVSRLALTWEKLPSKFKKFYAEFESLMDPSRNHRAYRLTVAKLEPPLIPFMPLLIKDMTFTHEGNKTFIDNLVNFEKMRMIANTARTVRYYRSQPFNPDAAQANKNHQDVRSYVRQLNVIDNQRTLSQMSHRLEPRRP

[3] = target: Rap guanine nucleotide exchange factor 4 (Homo sapiens) (UniProt Q8WZA2); test: Confirmatory qHTS for antagonist of cAMP-regulated guanine nucleotide exchange factor 4 (EPAC2) (AID 1645885); note: nearly all actives have a fitted effect of over 25% in size; note: potency is the fitted concentration of half-maximal effect
[4] = target: Rap guanine nucleotide exchange factor 3 (Homo sapiens) (UniProt O95398); test: Counterscreen qHTS for antagonist of cAMP-regulated guanine nucleotide exchange factor 3 (EPAC1) (AID 1645888);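 note: fluorescence loss as bound BODIPY-GDP is released from Rap1B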
Procedure, shortened: (§1)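 Rap1B–BODIPY-GDP (250 nM) with 50 uM GDP; compounds pin-transferred to 9.74 nM–152 uM final (activator) or from 7.32 nM upwards (inhibitor). Fluorescence Ex/Em 480/540 nm read at 5 and 30 min, then after adding cAMP or buffer, at room temperature.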

[5] = target: Rap guanine nucleotide exchange factor 3 (Homo sapiens) (UniProt O95398); test: Counterscreen qHTS for agonist of cAMP-regulated guanine nucleotide exchange factor 3 (EPAC1) (AID 1645889); note: nearly all actives have a fitted effect of over 40% in size
Procedure, shortened: as §1

Row | SMILES | Potency [1] | Potency [2] | Potency [3] | Potency [4] | Potency [5] | activation [2] | activity change, negative = inhibition [4] | activation [5] | outcome [3]
1 | CCc1ccc(OCC2c3cc(OC)c(OC)cc3CCN2C(C)=O)cc1 (stereo not given) | inactive | inactive | 42.6 µM (active) | inactive | inactive |  |  |  | 
2 | Cc1cc2nc(-c3ccco3)c(Cc3cccc(F)c3)n2c(C)c1Br | inactive |  | inactive |  |  | 6.3% [at 17.1 µM, percent relative to cAMP agonist control] | -4.32% [at 30.8 µM] | 10.5% [at 30.8 µM] | 
3 | Cc1ccc(C(=O)c2no[n+]([O-])c2C(=O)c2ccc(C)cc2)cc1 | inactive | inactive | inactive | inactive | inactive |  |  |  | 
4 | COc1ccc(NC(=O)CN2CCN(c3c(C)cc(C)cc3C)CC2)cc1 | inactive |  | inactive |  |  | 7.83% [at 17.1 µM, percent relative to cAMP agonist control] | 9.75% [at 30.8 µM] | 16.1% [at 30.8 µM] | 
5 | Cc1nnc(-c2ccco2)c2cn(-c3cccc(Br)c3)nc12 | inactive | inactive | inactive | inactive | inactive |  |  |  | 
6 | CCC(C(=O)O)N1C(=O)/C(=C/C(C)=C/c2ccccc2)SC1=S (stereo not given) | inactive | inactive | 75.7 µM (active) | inactive | inactive |  |  |  | 
7 | O=C(N/N=C/c1ccccc1O)c1cccc(C(F)(F)F)c1 | inactive |  | inactive |  |  | 5.14% [at 17.1 µM, percent relative to cAMP agonist control] | -7.23% [at 30.8 µM] | 8.8% [at 30.8 µM] | 
8 | COc1ccc(C2CC(=O)C3=C(C2)NC(C)=C(C#N)C3c2ccc(N(C)C)cc2)cc1 (stereo not given) | inactive |  | inactive |  |  | 6.82% [at 17.1 µM, percent relative to cAMP agonist control] | 0.0712% [at 30.8 µM] | 20% [at 30.8 µM] | 
9 | CC(C)(C)C(=O)N1CCC2CC1c1cc(-c3ccc4c(c3)OCO4)ccc12 (stereo not given) | inactive |  | inactive |  |  | 4.8% [at 17.1 µM, percent relative to cAMP agonist control] | -12.7% [at 30.8 µM] | 13.1% [at 30.8 µM] | 
10 | CCCCN(C(=O)Cn1ncc(Cl)c(Cl)c1=O)c1c(N)n(CC(C)C)c(=O)[nH]c1=O | inactive |  | inactive |  |  | 3.26% [at 17.1 µM, percent relative to cAMP agonist control] | -8.9% [at 30.8 µM] | 16.5% [at 30.8 µM] | 
11 | Cn1c(N)c(C(=O)CSc2nnc(-c3c[nH]c4ccccc34)n2C2CC2)c(=O)[nH]c1=O | inactive |  | inactive |  |  | 1.91% [at 17.1 µM, percent relative to cAMP agonist control] | 2.97% [at 30.8 µM] | 17.7% [at 30.8 µM] | 
12 | Cc1ccc(F)c(S(=O)(=O)NC(=O)C2(C)CCN2C(=O)C2(c3ccc(Cl)cc3)CCC2)c1 (stereo not given) | inactive | inactive | inactive | inactive | inactive |  |  |  | 
13 | CC1=C(C(=O)OC(C)C)C(c2ccc(C)o2)C(C(=O)OC(C)C)=C(C)N1 | inactive | inactive | 30.1 µM (active) | inactive | inactive |  |  |  | 
14 | CCOC(=O)C(NS(=O)(=O)c1ccc(C)cc1)(C(F)(F)F)P(=O)(OCC(C)C)OCC(C)C (stereo not given) | inactive | inactive | inactive | inactive | inactive |  |  |  | 
15 | Cc1ccc2nc3sc(C(=O)Nc4c(C)[nH]c(=O)[nH]c4=O)c(N)c3cc2c1 | inactive |  | inactive |  |  | 4.59% [at 17.1 µM, percent relative to cAMP agonist control] | 2.13% [at 30.8 µM] | 5.21% [at 30.8 µM] | 
16 | COc1ccc(/C=N\Nc2ccc([N+](=O)[O-])cc2)c(C(=O)O)c1OC | inactive | inactive | inactive | inactive | inactive |  |  |  | 
17 | CCOC(=O)C1=C(C)N=c2s/c(=C/c3cccc([N+](=O)[O-])c3O)c(=O)n2C1c1ccccc1 (stereo not given) | inactive | inactive | inactive | inactive | inactive |  |  |  | 
18 | CC(C)N1CCc2c(sc(NC(=O)c3ccc(S(=O)(=O)N4CCc5ccccc54)cc3)c2C(N)=O)C1 | inactive | inactive | inactive | inactive | inactive |  |  |  | 
19 | COc1ccc(S(=O)(=O)Nc2ccc3cn[nH]c3c2)cc1C | inactive | inactive | 67.5 µM (active) | inactive | inactive |  |  |  | 
20 | CC1CCC/C(=C\Nc2ccc(O)cc2)C1=O (stereo not given) | inactive |  | inactive |  |  | 6.29% [at 17.1 µM, percent relative to cAMP agonist control] | -12.6% [at 30.8 µM] | 3.58% [at 30.8 µM] | 

Row | SMILES | Potency [1] | Potency [2] | Potency [3] | Potency [4] | Potency [5] | activation [2] | activity change, negative = inhibition [4] | activation [5] | outcome [3]
21 | CCOC(=O)C1=C(C)OC(N)=C(C#N)C1c1cc2c(cc1Br)OCO2 (stereo not given) | inactive |  | inactive |  |  | -5.39% [at 17.1 µM, percent relative to cAMP agonist control] | -23.2% [at 30.8 µM] | 11% [at 30.8 µM] | 
22 | Cc1ccc(NC2c3ncccc3C(=O)N2Cc2cccs2)cc1 (stereo not given) | inactive |  | inactive |  |  | -5.52% [at 17.1 µM, percent relative to cAMP agonist control] | 8.01% [at 30.8 µM] | 1.62% [at 30.8 µM] | 
23 | CCCC(=O)OCCNc1cc(SCc2ccco2)c2nonc2c1[N+](=O)[O-] | inactive |  | inactive |  |  | 4.83% [at 17.1 µM, percent relative to cAMP agonist control] | 14.3% [at 30.8 µM] | 26.5% [at 30.8 µM] | 
24 | O=c1cc(-c2c(O)c3ccccc3n(Cc3ccccc3)c2=O)[nH][nH]1 | inactive | inactive | inactive | inactive | inactive |  |  |  | 
25 | CCCCC(CC)C(=O)Nc1ccc(Nc2ccccc2)cc1 (stereo not given) | inactive | inactive | inactive | inactive | inactive |  |  |  | 
26 | O=C(O)CN1C(=O)/C(=C\C(Br)=C\c2ccccc2)SC1=S | inactive |  | inactive |  |  | 6.32% [at 17.1 µM, percent relative to cAMP agonist control] | 0.657% [at 30.8 µM] | 8.49% [at 30.8 µM] | 
27 | Cc1ccc(NC(=O)CCC(=O)c2cccs2)nc1 | inactive |  | inactive |  |  | 3.39% [at 17.1 µM, percent relative to cAMP agonist control] | -8.32% [at 30.8 µM] | 21.4% [at 30.8 µM] | 
28 | CCN(CC)C(=O)c1ccc2c(c1)N(Cc1ccc(C(F)(F)F)cc1)C(=O)c1ccccc1S2 | inactive | inactive |  | inactive | inactive |  |  |  | inactive [at 12.7 µM]
29 | CCOc1ccc(NC(=O)CN(C)S(=O)(=O)c2ccc(-c3ccc(=O)[nH]n3)s2)cc1 | 100 µM (active) | inactive | inactive | inactive | inactive |  |  |  | 
30 | Cc1cc(C)c(C)c(S(=O)(=O)N2CCCCC2C(=O)O)c1C (stereo not given) | inactive |  | inactive |  |  | 4.7% [at 17.1 µM, percent relative to cAMP agonist control] | 8.45% [at 30.8 µM] | -1.83% [at 30.8 µM] | 
31 | COc1ccc(-c2cnnc(N/N=C/c3ccc(O)c(O)c3)n2)cc1 | inactive | inactive | inactive | inactive | inactive |  |  |  | 
32 | CCC(C)[C@H]1COCCS(=O)(=O)N1Cc1ccc(Cl)cc1Cl (stereo not given in full) | inactive | inactive | inactive | inactive | inactive |  |  |  | 
33 | N#C/C(=C\c1ccc(OCc2ccc(C(=O)O)cc2)cc1)C(=O)N1CCOCC1 | inactive | inactive | 21.3 µM (active) | inactive | inactive |  |  |  | 
34 | COc1ccc(C(CCN(Cc2ccc(OC)c(OC)c2)C(C)=O)C(C)C)cc1 (stereo not given) | inactive | inactive | inactive | inactive | inactive |  |  |  | 
35 | CNc1ccc(/C=C/C(=O)c2ccc(C)cc2)cc1[N+](=O)[O-] | inactive |  | inactive |  |  | -1.81% [at 17.1 µM, percent relative to cAMP agonist control] | 16.3% [at 30.8 µM] | 21% [at 30.8 µM] | 
36 | OC(c1cc(F)cc(Cl)c1)c1ncc(-c2cccc(C(F)(F)F)c2)[nH]1 (stereo not given) | inactive |  | inactive |  |  | -1.66% [at 17.1 µM, percent relative to cAMP agonist control] | -12% [at 30.8 µM] | 19.7% [at 30.8 µM] | 
37 | COC(=O)c1ccc2nc(-c3ccco3)c(Cc3ccccc3)n2c1 | inactive |  | inactive |  |  | 7.95% [at 17.1 µM, percent relative to cAMP agonist control] | -11.9% [at 30.8 µM] | 10% [at 30.8 µM] | 
38 | COc1cccc(OC)c1C(=O)NC(=S)NNC(=O)[C@H]1C[C@@H]1c1ccccc1 | inactive | inactive | inactive | inactive | inactive |  |  |  | 
39 | N#CC(c1nc2ccccc2nc1OCCO)S(=O)(=O)c1ccccc1 (stereo not given) | inactive |  | inactive |  |  | -1.2% [at 17.1 µM, percent relative to cAMP agonist control] | -25.3% [at 30.8 µM] | 20.5% [at 30.8 µM] | 

— PubChem BioAssay (NCATS)
